Active and inactive are the calls of the source. Unless noted, how the calls were made is not given here.

The test system of assay [1] is Wnt5a (protein binding on small-molecule microarray). The assay can be described thus: small molecules binding Wnt5a protein – biophysical, small-molecule microarray, 635/667 nm fluorescence, primary screen (AID 1142).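 Further: fluorescence read at 667 nm with signal to noise per printed feature.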 The note with it: 635 nm fluorescence, higher = more signal.
A short description of assay [2]: ATP-based viability of Huh7 replicon cells – cell-based, CellTiter-Glo luminescence, basal, 48 h, cytotoxicity control for HCV replication inhibitor project, primary screen (AID 1143).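 Further: Huh7 hepatoma cells carrying a hepatitis C replication reporter with no stimulus; test concentration not given here.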 The note with it: higher = more signal, called active from +8 up or from −8 down.
A short description of assay [3]: Pseudomonas biofilm growth suppression – PAO1 strain, BacTiter-Glo luminescence, LB-PBS, primary screen (AID 1144). The note with it: P. aeruginosa PAO1 biofilm, 12 h, higher = more signal.
A short description of assay [4]: basal CRE-LacZ reporter activity in PC12 – cell-based, unstimulated, primary screen (AID 1145). The note with it: no forskolin, luminescence, 4.5 h, higher = more signal, called active from +8 up or from −8 down.
A short description of assay [5]: forskolin-driven CRE-LacZ activity in PC12 – cell-based, CRE-LacZ reporter, forskolin-stimulated, primary screen (AID 1146).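 Further: PC12 cells with 6xCRE LacZ reporter stimulated by forskolin 10 µM; beta-galactosidase reporter signal reflecting CREB driven transcription.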 The note with it: luminescence, 4.5 h, higher = more signal, called active from +8 up or from −8 down.
Assay [6] has as its target Streptavidin (Streptomyces avidinii) (UniProt P22629). The assay can be described thus: compounds binding control protein streptavidin – biophysical, small-molecule microarray, 635/667 nm fluorescence, artefact control for SMM compound annotation, primary screen (AID 1147).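 Further: signal reflects streptavidin binding to arrayed compounds as a control protein.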 The conditions noted are these: higher = more signal.
Assay [7] is described as follows: probe aInhba binding on compound microarray – biochemical, small-molecule microarray, 635/667 nm fluorescence, primary screen (AID 1148).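 Further: score merges 667nm spot fluorescence with signal-to-noise for antibody binding to printed compounds.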 The note with it: higher = more signal.
In assay [8] the target is Torsin-1A (Homo sapiens) (UniProt O14656). Put plainly: TOR1A wild-type binding on microarray – cell lysate, small-molecule microarray, lysate, 635/667 nm, primary screen (AID 1149). The conditions noted are these: COS7 hTOR1A-WT lysate, 635 nm fluorescence, higher = more signal.
Assay [9] has the same target. The assay can be described thus: torsin A mutant lysate binding on microarrays – cell lysate, small-molecule microarray, COS7 lysate, 635/667 nm fluorescence, primary screen (AID 1150).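 Further: score pools 667 nm emission and signal to noise measuring lysate protein binding.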 The conditions noted are these: COS7 hTOR1A mutant lysate, 635 nm fluorescence, higher = more signal.
For assay [10], the system named is Sonic hedgehog protein (Shh). The assay can be described thus: Sonic hedgehog microarray binding compounds – biochemical, small-molecule microarray, 635/667 nm fluorescence, primary screen (AID 1151).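 Further: Shh protein binding to compounds spotted on small-molecule microarray slides; score combines spot fluorescence intensity with signal-to-noise across triplicate slides.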 The note with it: 635 nm fluorescence, higher = more signal.
Assay [11] in a line: optical density shifts of acrAB sulA E. coli – strain DRC41, OD650, 48 h, E. coli filamentation inducer project, primary screen (AID 1152).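 Further: E. coli MC1000 strain DRC41 lacking acrAB efflux pump and sulA.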 The conditions noted are these: higher = more signal, called active from +8 up or from −8 down.
The nature of assay [12]: probe aLefty1 binding on compound microarray – biochemical, small-molecule microarray, 635/667 nm fluorescence, primary screen (AID 1153).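 Further: score merges spot fluorescence with signal-to-noise ratio from the scanned slide images.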 The note with it: higher = more signal.
Assay [13] in a line: plasmodial surface anion channel blockers, osmotic lysis – cell-based, P. falciparum Indochina, OD700, 1 h, primary screen (AID 1154). The note with it: P. falciparum Indochina infected RBC osmotic lysis, higher = more signal, called active from +8 up or from −8 down.
A short description of assay [14]: plasmodial surface anion channel blockers, osmotic lysis – cell-based, P. falciparum Indochina, OD700, 2 h, primary screen (AID 1155).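 Further: lysis reports solute entry through the parasite surface anion channel PSAC.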 The conditions noted are these: P. falciparum Indochina infected erythrocytes, higher = more signal, called active from +8 up or from −8 down.
Assay [15] is described as follows: changes in parasitized red cell lysis, either direction – P. falciparum Indochina, OD700, 3 h, PSAC antagonist project, primary screen (AID 1156). The conditions noted are these: P. falciparum-infected erythrocytes, osmotic lysis, higher = more signal, called active from +8 up or from −8 down.
Assay [16] is described as follows: plasmodial surface anion channel blockers, osmotic lysis – cell-based, P. falciparum Indochina, OD700, 18 h, primary screen (AID 1157). The conditions noted are these: P. falciparum Indochina infected erythrocytes, osmotic lysis OD700, 18 h; higher = more signal, called active from +8 up or from −8 down.
Assay [17] is described as follows: S6 kinase pathway phospho-S6 level changes – cell-based, A549, cytoblot, luminescence, serum-stimulated, primary screen (AID 1158).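 Further: serum-stimulated A549 lung adenocarcinoma cells; signal is phosphorylated S6 detected by cytoblot immunostaining with HRP secondary.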 The conditions noted are these: 5 h, higher = more signal.
The target in assay [18] is NADPH oxidase 2 (Homo sapiens) (UniProt P04839). Put plainly: compounds shifting NOX2 Amplex Red fluorescence – cell-based, HEK293-NOX2, PMA-stimulated, NOX inhibitor project, primary screen (AID 1159). Further: test concentration not given here. The note with it: 45 min, higher = more signal, called active from +8 up or from −8 down.
The target in assay [19] is NADPH oxidase 4 (Homo sapiens) (UniProt Q9NPH5). The assay can be described thus: compounds shifting NOX4 Amplex Red fluorescence – cell-based, HEK293-NOX4, tetracycline-induced, NOX inhibitor project, primary screen (AID 1160). The note with it: HEK293-NOX4, Amplex Red H2O2 fluorescence, 45 min; higher = more signal, called active from +8 up or from −8 down.
Assay [20] concerns the target NADPH oxidase 5 (Homo sapiens) (UniProt Q96PH1). The assay can be described thus: compounds shifting NOX5 Amplex Red fluorescence – cell-based, HEK293-NOX5, NOX inhibitor project, primary screen (AID 1161). The conditions noted are these: HEK293-NOX5, ionomycin, 45 min, higher = more signal.

Chain of Torsin-1A (Homo sapiens) (O14656 whole entry, looked up): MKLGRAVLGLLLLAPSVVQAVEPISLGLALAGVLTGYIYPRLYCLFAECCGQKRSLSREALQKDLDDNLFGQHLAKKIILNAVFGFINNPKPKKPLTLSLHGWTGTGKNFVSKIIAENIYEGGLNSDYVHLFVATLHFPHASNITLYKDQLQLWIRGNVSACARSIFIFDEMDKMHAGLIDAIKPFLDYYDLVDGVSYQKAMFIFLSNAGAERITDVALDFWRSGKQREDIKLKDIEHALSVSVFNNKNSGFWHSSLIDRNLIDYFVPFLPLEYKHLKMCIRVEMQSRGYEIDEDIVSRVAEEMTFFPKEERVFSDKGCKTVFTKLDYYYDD
Chain of NADPH oxidase 5 (Homo sapiens) (Q96PH1 whole entry, looked up): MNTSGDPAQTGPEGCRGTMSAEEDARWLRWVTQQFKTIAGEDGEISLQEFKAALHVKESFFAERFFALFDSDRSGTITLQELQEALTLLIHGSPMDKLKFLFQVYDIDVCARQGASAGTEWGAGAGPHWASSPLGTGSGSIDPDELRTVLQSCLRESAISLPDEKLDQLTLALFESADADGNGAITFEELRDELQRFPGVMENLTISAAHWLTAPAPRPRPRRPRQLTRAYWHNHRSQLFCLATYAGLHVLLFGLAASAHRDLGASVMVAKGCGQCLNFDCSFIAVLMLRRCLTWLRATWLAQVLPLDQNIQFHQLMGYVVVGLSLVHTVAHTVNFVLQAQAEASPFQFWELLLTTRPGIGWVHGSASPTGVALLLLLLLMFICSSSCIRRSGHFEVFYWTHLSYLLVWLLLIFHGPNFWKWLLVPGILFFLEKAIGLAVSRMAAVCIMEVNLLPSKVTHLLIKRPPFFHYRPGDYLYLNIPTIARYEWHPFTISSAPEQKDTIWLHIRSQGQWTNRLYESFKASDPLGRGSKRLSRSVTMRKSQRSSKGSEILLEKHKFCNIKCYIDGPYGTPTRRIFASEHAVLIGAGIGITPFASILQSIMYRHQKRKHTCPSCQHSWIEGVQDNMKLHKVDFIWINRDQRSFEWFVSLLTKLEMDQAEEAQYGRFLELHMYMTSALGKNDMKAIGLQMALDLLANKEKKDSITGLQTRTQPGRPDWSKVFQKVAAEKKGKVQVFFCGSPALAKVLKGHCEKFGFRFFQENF
Chain of Streptavidin (Streptomyces avidinii) (P22629 whole entry, looked up): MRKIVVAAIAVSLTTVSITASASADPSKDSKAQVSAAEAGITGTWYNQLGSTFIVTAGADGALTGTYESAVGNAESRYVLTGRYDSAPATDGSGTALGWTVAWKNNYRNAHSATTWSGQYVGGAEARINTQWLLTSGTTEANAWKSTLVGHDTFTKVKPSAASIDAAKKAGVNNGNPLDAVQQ
Chain of NADPH oxidase 4 (Homo sapiens) (Q9NPH5 whole entry, looked up): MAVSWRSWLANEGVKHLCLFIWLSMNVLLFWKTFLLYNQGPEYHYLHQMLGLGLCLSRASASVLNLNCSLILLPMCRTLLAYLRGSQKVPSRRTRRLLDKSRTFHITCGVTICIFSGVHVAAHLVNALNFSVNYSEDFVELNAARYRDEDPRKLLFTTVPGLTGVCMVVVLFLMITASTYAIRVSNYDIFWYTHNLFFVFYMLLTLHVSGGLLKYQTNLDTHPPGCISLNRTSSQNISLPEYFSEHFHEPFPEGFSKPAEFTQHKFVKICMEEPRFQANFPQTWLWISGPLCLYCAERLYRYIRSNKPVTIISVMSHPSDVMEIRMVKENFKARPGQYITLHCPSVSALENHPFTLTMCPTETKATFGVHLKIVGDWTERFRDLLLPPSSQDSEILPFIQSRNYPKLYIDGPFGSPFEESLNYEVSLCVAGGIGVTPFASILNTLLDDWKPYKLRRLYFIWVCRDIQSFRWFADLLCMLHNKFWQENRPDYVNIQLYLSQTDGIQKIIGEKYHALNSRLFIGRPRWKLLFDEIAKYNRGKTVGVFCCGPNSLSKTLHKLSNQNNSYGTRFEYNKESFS
Chain of NADPH oxidase 2 (Homo sapiens) (P04839 whole entry, looked up): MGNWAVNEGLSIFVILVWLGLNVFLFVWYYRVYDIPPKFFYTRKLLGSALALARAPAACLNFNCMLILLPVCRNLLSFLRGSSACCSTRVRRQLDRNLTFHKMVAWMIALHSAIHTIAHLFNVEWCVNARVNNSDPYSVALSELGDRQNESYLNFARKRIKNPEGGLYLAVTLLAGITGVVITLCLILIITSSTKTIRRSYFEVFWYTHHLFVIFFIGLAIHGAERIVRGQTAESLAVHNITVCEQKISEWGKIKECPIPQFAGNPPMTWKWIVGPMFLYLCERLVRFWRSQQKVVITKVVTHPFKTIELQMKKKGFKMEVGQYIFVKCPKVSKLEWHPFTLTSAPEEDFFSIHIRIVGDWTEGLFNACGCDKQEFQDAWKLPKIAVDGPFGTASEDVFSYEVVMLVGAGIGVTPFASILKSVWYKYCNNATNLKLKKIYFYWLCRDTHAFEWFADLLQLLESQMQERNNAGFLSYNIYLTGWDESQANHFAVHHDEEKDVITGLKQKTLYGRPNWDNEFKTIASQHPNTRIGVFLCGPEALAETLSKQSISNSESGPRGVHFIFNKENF

Turning to `O=C1C2C=CC(C(O)c3ccc([N+](=O)[O-])cc3)N(Nc3ccc([N+](=O)[O-])cc3)C2C(=O)N1c1ccccc1` (stereo not given), the composite z-score is 0.71 in assay [1]; 0.903 in [6]; 0.154 in assay [7]; 0.128 in the assay with Torsin-1A (Homo sapiens) [8]; 0.726 in the assay with Torsin-1A (Homo sapiens) [9]; -0.114 in assay [10]. The composite z-score in [12] was determined as 0.446. Besides, the z-score in assay [2] is 0.301 (inactive); in assay [3], -0.328 (inactive); in assay [4], -0.228 (inactive); in assay [5] it was 0.554 (inactive); in assay [11] it was -1.39 (inactive); in [13], 12.9 (active). Besides, the z-score is 1.96 (inactive) in assay [14]; 0.958 (inactive) in assay [15]; 1.02 (inactive) in assay [16]; -0.922 in assay [17]; -1.24 (inactive) in assay [18]; -2.87 (inactive) in assay [19]. For the same compound, in [20], the z-score was -2.36.

On to `O=C1c2ccccc2[C@@]2(Cc3ccccc3N(C3CC3)C2=O)[C@H](c2ccc(CO)cc2)N1Cc1ccccc1C(F)(F)F`, for which the composite z-score in [1] is -0.145; in assay [6], -1.07; in [7], 0.21; with Torsin-1A (Homo sapiens) [8], -1.02; with Torsin-1A (Homo sapiens) [9] it was -0.77; in assay [10] it was -0.537. In [12], this compound registered a composite z-score of 0.566. Moreover, the z-score was -4.35 (inactive) in assay [2]; -0.459 (inactive) in assay [3]; -0.258 (inactive) in assay [4]; -0.0879 (inactive) in assay [5]; -0.262 (inactive) in assay [11]; 0.949 (inactive) in [13]. The z-score in assay [14] was -0.28 (inactive); in [15], -0.31 (inactive); in assay [16], -1.41 (inactive); in assay [17], 1.01; in assay [18], 0.136 (inactive); in assay [19], -1.4 (inactive). In addition, the z-score in assay [20] is -0.129.

As to `CO[C@H]1O[C@H](CO)[C@@H](OC(=O)Nc2ccc(C#N)cc2)[C@H](OC(=O)c2cc3ccccc3[nH]2)[C@H]1OC(=O)c1cc2ccccc2[nH]1`, the composite z-score in assay [1] was 0.436; in [6], 0.779; in assay [7], -0.0011; with Torsin-1A (Homo sapiens) [8], 0.91; with Torsin-1A (Homo sapiens) [9] it was 1.36; in [10] it was 0.746. The compound also yielded a composite z-score in assay [12] of 0.254. Besides, the z-score in [2] is -3.88 (inactive); in assay [3], -2.05 (inactive); in assay [4] it was 0.484 (inactive); in assay [5], -1.03 (inactive); in [11], 2.89 (inactive); in assay [13], 3.44 (inactive). Further, the z-score is 0.178 (inactive) in assay [14]; 1.71 (inactive) in assay [15]; -0.418 (inactive) in assay [16]; 2.06 in assay [17]; -3.9 (inactive) in assay [18]; -0.214 (inactive) in assay [19]. Besides, the z-score in assay [20] was -4.49.

As to `CCCC[C@H]1OB(O)C[C@H]2C1=C(C)C[C@H]1C(=O)N(C)C(=O)[C@H]12`, the composite z-score in assay [1] was 0.224; in assay [6], -0.174; in assay [7], -0.0221; in the assay with Torsin-1A (Homo sapiens) [8], 0.697; with Torsin-1A (Homo sapiens) [9] it was -0.102; in [10], 0.948. The compound further yielded a composite z-score in assay [12] of -0.147. For the same compound, the z-score was 0.0813 (inactive) in assay [2]; -0.0729 (inactive) in assay [3]; -0.237 (inactive) in assay [4]; 1.23 (inactive) in assay [5]; -0.908 (inactive) in assay [11]; 0.39 (inactive) in assay [13]. For the same compound, the z-score in [14] is -0.123 (inactive); in assay [15] it was -0.974 (inactive); in assay [16], 0.0834 (inactive); in assay [17], 0.292; in assay [18] it was -0.76 (inactive); in [19] it was 0.332 (inactive). In assay [20], the z-score was -0.235.

For `C=C(COC)/C(=C/C[C@H](OC(=O)c1ccncc1)c1ccc(CO)o1)c1cc(C(=O)OC)ccc1OC`, the composite z-score is 0.868 in assay [1]; -0.24 in assay [6]; -0.003 in [7]; 0.787 with Torsin-1A (Homo sapiens) [8]; 0.366 with Torsin-1A (Homo sapiens) [9]; 1.62 in assay [10]. Also, the composite z-score in [12] is 0.188. Also, the z-score in [2] is -0.0528 (inactive); in assay [3], -1.27 (inactive); in assay [4], 0.0422 (inactive); in assay [5], 0.877 (inactive); in [11], 0.165 (inactive); in assay [13], 2.65 (inactive). The z-score in [14] was 0.189 (inactive); in assay [15] it was 0.656 (inactive); in assay [16], 0.013 (inactive); in assay [17], -0.0278; in [18], -0.564 (inactive); in [19], 0.0937 (inactive). Further, in [20], the z-score was -0.413.

Values taken from PubChem BioAssay.
